This is part of a sample that, as a whole, favours compounds with a hit. Of some 79,000 tested, about 15% had one in any assay. Unmarked numbers belong to inactive results. The source made the active and inactive calls. Cut-off read from the data, not from the text of the source: active = growth inhibition above about 70%; inactive = the rest.
Tests used:
[1] = NCI Yeast Anticancer Drug Screen. Data for the rad50 strain (AID 155);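 note: 0% = growth of vehicle-only cultures of the same strain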; settings: S. cerevisiae rad50 strain growth inhibition, stronger effect = higher value
Method in brief: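 Vehicle-treated cultures provide the reference for the growth inhibition reported for compound-exposed, repair-deficient yeast.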

[2] = NCI Yeast Anticancer Drug Screen. Data for the mec2-1 strain (AID 157); settings: S. cerevisiae mec2-1 strain, stronger effect = higher value
Method in brief: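 Strain: mec2-1 (DNA repair/cell cycle alteration). Compound exposure, then growth measured; inhibition expressed relative to vehicle.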

[3] = NCI Yeast Anticancer Drug Screen. Data for the sgs1 mgt1 strain (AID 161);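 note: 0% = growth of cultures given vehicle only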; settings: S. cerevisiae sgs1 mgt1 strain, stronger effect = higher value
Method in brief: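 Read-out: growth inhibition vs vehicle controls. Cells: mutant yeast strain deficient in DNA damage repair.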

[4] = NCI Yeast Anticancer Drug Screen. Data for the cln2 rad14 strain (AID 165);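 note: 0% = growth equal to vehicle treated cultures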; settings: S. cerevisiae cln2 rad14 strain, stronger effect = higher value
Method in brief: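 Compounds are applied to the cln2 rad14 yeast strain, and growth is then compared with that of vehicle-treated cultures to give inhibition.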

[5] = NCI Yeast Anticancer Drug Screen. Data for the bub3 strain (AID 167); settings: S. cerevisiae bub3 mutant strain, stronger effect = higher value
Method in brief: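 Mutant yeast screening strain plus compound; vehicle-treated cultures serve as the 0% inhibition reference.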

[6] = NCI Yeast Anticancer Drug Screen. Data for the mlh1 rad18 strain (AID 175); settings: S. cerevisiae mlh1 rad18 strain growth inhibition, stronger effect = higher value
Method in brief: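 Read-out is yeast growth inhibition, calculated against vehicle-only controls. The compound was applied to a strain engineered with DNA damage repair alterations.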

[7] = at 5.0 µM (retest, dose inferred, filed as 0.5)
[8] = at 50.0 µM (retest, dose inferred, filed as 5.0)

| SMILES | growth inhibition [1, 7] | growth inhibition [1, 8] | growth inhibition ([1]; at 50.0 µM) | growth inhibition [2, 7] | growth inhibition [2, 8] | growth inhibition ([2]; at 50.0 µM) | growth inhibition [3, 7] | growth inhibition [3, 8] | growth inhibition ([3]; at 50.0 µM) | growth inhibition [4, 7] | growth inhibition [4, 8] | growth inhibition ([4]; at 50.0 µM) | growth inhibition [5, 7] | growth inhibition [5, 8] | growth inhibition ([5]; at 50.0 µM) | growth inhibition [6, 7] | growth inhibition [6, 8] | growth inhibition ([6]; at 50.0 µM) |
| --- | --- | --- | --- | --- | --- | --- | --- | --- | --- | --- | --- | --- | --- | --- | --- | --- | --- | --- |
| Cc1cccc(/C=N/Nc2ccccn2)n1 | 22% | 27% | 83% (active) | 17% | 37% | 78.8% (active) | 20% | 38% | 37.1% | 17% | 37% | 23.8% | 15% | 41% | 37.6% | 21% | 42% | 87.6% (active) |
| CCCCCCCCCCCC(=O)NCCc1ccc(O)c(O)c1 | 4% | 94% (active) | 97.2% (active) | 5% | 96% (active) | 98.5% (active) | 4% | 95% (active) | 97.5% (active) | -3% | 55% | 94.2% (active) | -7% | 91% (active) | 95.8% (active) | 1% | 96% (active) | 98% (active) |
| O=[N+]([O-])c1ccc2nc(Nc3ccccc3)c(Nc3ccccc3)nc2c1 | -18% | 91% (active) | 74.1% (active) | 1% | 95% (active) | 77.8% (active) | -1% | 93% (active) | 63.9% | 24% | 93% (active) | 70.5% (active) | 15% | 93% (active) | 72.2% (active) | -6% | 93% (active) | 73% (active) |
| CC(c1ccccc1)c1cc(C(C)(C)C)ccc1O (configuration not stated) | -4% | 99% (active) | 99.6% (active) | -25% | 100% (active) | 99.8% (active) | -2% | 71% (active) | 99.7% (active) | -12% | 100% (active) | 99.3% (active) | -8% | 99% (active) | 99.4% (active) | -19% | 99% (active) | 99.3% (active) |
| CSc1nnc(CCC(=O)Nc2c(C)cccc2C(C)(C)C)o1 | -5% | 1% | -2.5% | 1% | 4% | 27.8% | -14% | 25% | 10.9% | 4% | 7% | 49.6% | 7% | 7% | 0.65% | -9% | -3% | 1.65% |
| COC(=O)c1c(C)cccc1C(=O)c1c(C)cc(C)cc1C | -6% | 63% | 73.1% (active) | 21% | 68% | 82.2% (active) | -1% | 82% (active) | 91.8% (active) | -26% | 45% | 15.2% | 2% | 56% | 88.2% (active) | 4% | 85% (active) | 91.8% (active) |
| CC(C)(C)[Si](C)(C)OCC1OC(n2cnc3c(NC(=O)c4ccccc4)ncnc32)CC1O (configuration not stated) | 2% | 4% | 10% | -2% | 4% | -28.8% | -1% | 6% | 3.25% | -1% | 2% | 77.6% (active) | -2% | -4% | 10.5% | -2% | 4% | 32.5% |
| CCN(CC)C(=O)CCCC1CCCCC1 | 1% | 23% | 45.6% | -3% | 4% | 13.2% | 0% | 20% | 66.5% | 0% | 11% | -9% | 6% | 25% | 44% | 1% | 7% | 26.9% |
| CC(=O)CCC(Br)(CCC(Br)(CCC(C)=O)[N+](=O)[O-])[N+](=O)[O-] (configuration not stated) | 0% | 13% | 95.2% (active) | 8% | 14% | 90.5% (active) | -5% | 33% | 81.8% (active) | 15% | 29% | 91.5% (active) | 11% | 28% | 79% (active) | 12% | 22% | 98.3% (active) |
| Cc1cc(C(O)(c2cc(C)c(O)c(C(=O)O)c2)c2cc(C)c(O)c(C(=O)O)c2)cc(C(=O)O)c1O | 2% | -5% | 12.4% | 2% | -11% | -18% | 0% | 1% | 5.35% | 6% | -5% | 21.9% | -43% | -3% | -11.7% | 2% | -9% | 10.3% |
| CC(C)SC(=S)Nc1ccc(Cl)cc1 | -5% | 92% (active) | 97.8% (active) | -1% | 98% (active) | 99% (active) | 8% | 88% (active) | 97% (active) | -18% | 64% | 96.8% (active) | 0% | 91% (active) | 99% (active) | 5% | 96% (active) | 98.9% (active) |
| CN(C)CCCNc1ccc(O)c2c1C(=O)c1ccccc1C2=O | 93% (active) | 99% (active) | 89.9% (active) | 95% (active) | 99% (active) | 87.8% (active) | 96% (active) | 99% (active) | 88.2% (active) | 32% | 98% (active) | 67% | 92% (active) | 98% (active) | 89.7% (active) | 97% (active) | 99% (active) | 89.6% (active) |
| CN1CCN(CCn2c3c4ccccc4ccc3c3oc(=O)c4ccccc4c32)CC1 | 40% | 95% (active) | 38.5% | -13% | 97% (active) | 89.7% (active) | 28% | 96% (active) | 91.2% (active) | 22% | 92% (active) | 90.4% (active) | 19% | 97% (active) | 91.8% (active) | 13% | 97% (active) | 90.8% (active) |
| COc1cc(OC)c(/C=C\c2ccnc3ccccc23)c(OC)c1 | 35% | 91% (active) | 81.6% (active) | 32% | 93% (active) | 86.3% (active) | 26% | 96% (active) | 84.7% (active) | 19% | 55% | 37.5% | 22% | 98% (active) | 35% | 41% | 91% (active) | -2.05% |
| CCN(CC)CC(O)CNc1cc(C)nc(/N=C(\N)Nc2ccc(Cl)c(Cl)c2)n1 (configuration not stated) | 0% | 64% | 88.8% (active) | -21% | 34% | 57.3% | -11% | 54% | 87% (active) | -3% | 19% | 31.7% | -2% | 30% | 34.2% | 12% | 86% (active) | 81.2% (active) |
| S=C(NC/C(Br)=C/Br)Nc1cccc2ccccc12 | -30% | 99% (active) | 86% (active) | -18% | 99% (active) | 89.8% (active) | -21% | 99% (active) | 85.6% (active) | -5% | 99% (active) | 88.8% (active) | -25% | 99% (active) | 90.7% (active) | -13% | 99% (active) | 81.3% (active) |
| CC(C)n1nnc2c3ccccc3c3ccccc3c21 | 3% | 11% | -7.5% | 5% | -1% | 4.1% | -2% | 6% | 11.8% | 15% | 19% | -1.25% | 14% | 12% | 5.9% | -10% | 15% | 0% |
| ClC1c2ccccc2Cc2cccnc21 (configuration not stated) | 21% | 85% (active) | 75.3% (active) | 11% | 24% | 11.8% | 10% | 59% | 12.2% | 4% | 22% | -5.1% | 7% | 48% | -6.6% | 8% | 76% (active) | 23.5% |
| Cc1ccc(N=Nc2sc(N)nc2C)cc1C | -154% | -57% | 64% | -51% | -30% | 35.8% | -65% | -45% | 14.1% | -58% | -47% | 30.1% | -62% | -12% | 87.9% (active) | -125% | -52% | 85.4% (active) |

Reference: PubChem BioAssay (NCI)
